# STAT1 inh: reduces IFN-gamma driven STAT1 reporter signal | AID 920 | inhibition, % at 5.5 µM | 200,000 tested, 0.35% active | NIH 3T3 STAT1-luciferase reporter, luminescence;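 active means inhibition above a set limit, the mean inhibition across all tested compounds plus 3 SD, cut at about 34% in these data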
# HSF1 inh: HSF1 inhibition. NIH3T3-HGL HSE-luciferase, MG132-induced, luminescence 8 h; stronger effect = lower value. activity change, negative = inhibition, % at 7.5 µM (by protocol). 300,000 tested, 0.77% active;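 active means more than half of replicate wells show activity change below -50%, luminescence cut by over half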;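 further: luciferase reports HSF-1 transcriptional activity via heat shock element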
# HSP90 refold inh: HSP90 refolding inhibition in rabbit reticulocyte lysate; luciferase refolding luminescence, 3 h; inhibition, % at 5.6 µM; 290,000 tested, 0.91% active; AID 1789;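 active means inhibition above the screen-wide mean plus 3 SD, computed separately per campaign, cut at about 16% in these data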;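 further: inhibitors lower the luminescence because luciferase stays unfolded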
# STAT3 blocker: inhibitors of IL-6 induced STAT3 signaling; 190,000 tested, 0.89% active; AID 862; U3A cells, IL-6 STAT3-luciferase reporter, luminescence; host cell line lacks STAT1; inhibition, % at 5.5 µM;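 active means inhibition above the mean inhibition across all screened compounds plus 3 SD, cut at about 44% in these data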
# C8 TRAIL sens: sensitizes caspase-8 expressing cells to TRAIL. NB7+C8 cells + TRAIL, ATPlite viability luminescence. AID 624354. inhibition (viability loss, TRAIL sensitization), % at 10 µM. 360,000 tested, 1% active;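 active means compounds causing at least 50% loss of cell viability in the single-dose screen, relative to plate controls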
# PPC-1+TRAIL kill: compounds killing PPC-1 cancer cells with TRAIL present (potentiator screen, no TRAIL-free arm) | cell killing (% activity), % at 4 µM or 5 µM | PPC-1 cells + TRAIL, ATPLite viability luminescence | AID 1443 | 220,000 tested, 0.41% active;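 active means cell killing above 50% in the first pass at 4 µM, then a duplicate retest at 5 µM averaging 50% or more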
# Hits are given with their value; i = inactive; nt = no result given. Only some compounds are listed: those with a hit (about 2.4% of all), similar ones and a draw of the others.
SMILES,STAT1 inh,HSF1 inh,HSP90 refold inh,STAT3 blocker,C8 TRAIL sens,PPC-1+TRAIL kill
Nc1nc2ccccc2cc1C(=O)NCc1cccs1,nt,nt,nt,nt,i,nt
O=C1C(Cl)=C(NC(=O)c2ccccc2)C(=O)C(Cl)=C1NC(=O)c1ccccc1,nt,i,71,nt,i,nt
CCCCN1C(=O)C(CC(=O)NCCc2ccccn2)CC(C(=O)N2CCOCC2)=C1C (centres undefined),nt,nt,nt,nt,i,nt
CCCC(=O)N1CCCC(c2cc(C(=O)Nc3ccccc3)no2)C1 (centres undefined),nt,nt,nt,nt,51.6,nt
Cc1nc2ccccc2cc1C(=O)N/N=C/c1cccc([N+](=O)[O-])c1,i,i,i,i,i,i
Cc1[nH]n(-c2ccccc2)c(=O)c1N=Nc1c(O)cc(S(=O)(=O)N(C)C)c2ccccc12,nt,i,nt,nt,57.8,nt
Cc1ccccc1OCCC(=O)OCC(=O)NC1CCCCC1,nt,i,nt,nt,i,nt
O=C(Nc1ncc(Cc2ccccc2)s1)c1cccs1,i,i,i,i,51,i
Cc1ccc(NC(=S)NC(=O)C2CCCC2)cc1C,nt,i,i,nt,i,nt
O=C(CSc1nc2ccccc2n1S(=O)(=O)c1ccccc1)N1CCCCC1,i,-56.0,i,i,i,i
FC(F)c1nc2nc(Cl)c(Cl)nc2[nH]1,nt,nt,nt,nt,i,nt
COC(=O)[C@]12CCCCC=C1N(Cc1ccccc1)C(=O)[C@H](CC(=O)NCCCCc1ccccc1)C2,nt,nt,nt,nt,i,nt
Cc1[nH]n(-c2ccccc2)c(=O)c1/C=N/NC(=O)c1cccc([N+](=O)[O-])c1,i,nt,i,i,54.3,i
O=C(Nc1nc(-c2nc3ccccc3s2)cs1)c1ccc(S(=O)(=O)N2CCOCC2)cc1,i,i,i,i,i,i
CC(C)OC(=O)C1OC1(C)c1ccccc1 (centres undefined),nt,nt,nt,nt,i,nt
O=C1CC2C(CCC23OCCO3)c2ccc3ccccc3c21 (centres undefined),nt,nt,nt,nt,i,nt
O=C(O)c1cc(S(=O)(=O)Nc2ccc3c(c2)OCCO3)c(Cl)cc1Cl,i,-69,i,i,i,i
COc1ccc2oc(C(=O)OCC(=O)Nc3ccc(NC(C)=O)cc3)c(C)c2c1,nt,i,nt,nt,i,nt
COc1ccc(CCN2C(=O)CCC3=C2CCCC3=O)cc1OC,nt,nt,nt,nt,i,nt
O=C(Nc1nc2ccccc2s1)c1ccccc1,i,i,i,i,i,i
O=C(Nc1ccc(S(=O)(=O)N2CCCCC2)cc1)c1ccc(CN2CCc3ccccc3C2)cc1,i,i,i,87,i,i
CC(C)CCNC(=O)C1CCCN1C(=O)NC1CCCCC1 (centres undefined),i,-72,i,i,i,i
COCc1nn2c(N)c(-c3ccccc3)cnc2c1-c1ccccc1,nt,i,i,nt,51,nt
CC(C)NC(=O)C1(C)CCN1C(=O)C(c1ccccc1)c1ccccc1 (centres undefined),nt,nt,nt,nt,i,nt
COc1ccc(CC(=O)Nc2cccc(-c3nnc(-c4ccccc4)o3)c2)cc1OC,i,i,i,i,56.2,i
SMILES,STAT1 inh,HSF1 inh,HSP90 refold inh,STAT3 blocker,C8 TRAIL sens,PPC-1+TRAIL kill
Cc1ccc2nc(-c3ccc(NC(=O)COC(=O)c4ccc(Br)o4)cc3)sc2c1,i,nt,i,43,75,i
Cc1noc(C)c1C(=O)N1CCC(C(=O)c2ccccc2)CC1,nt,-61.7,i,nt,i,i
CN(C)c1ccc(/C=N/NC(=O)c2ccco2)cc1,i,i,i,i,66.1,i
CCc1ccc2nc(N(CCCN(C)C)C(=O)c3ccc(S(=O)(=O)N4CCc5ccccc5C4)cc3)sc2c1,nt,i,i,nt,79.5,nt
COc1cccc2c1C(CO)N1C(C#N)C3CC(C(=O)O)C(C1C2)N3C (centres undefined),nt,nt,i,nt,59.4,i
CCCS(=O)(=O)NC(=O)C1(C)CCN(C(=O)c2ccccc2F)C1 (centres undefined),nt,nt,nt,nt,i,nt
Cc1ccc2ccccc2c1C(O)c1ncc(-c2ccc(Cl)cc2)[nH]1 (centres undefined),nt,nt,nt,nt,i,nt
CCOc1ccc(/C=C2/SC(=S)N(n3c(C)ccc3C)C2=O)cc1,i,i,i,i,50,i
O=C(c1cnc(Cc2c[nH]c3ccccc23)c(I)c1)N1CCOCC1,nt,nt,nt,nt,i,nt
O=C(CN(C1CCCCC1)S(=O)(=O)c1ccc(F)cc1)NCC1CCCO1 (centres undefined),nt,nt,nt,nt,94.5,nt
NC(=O)c1cnc(Cc2c[nH]c3ccccc23)c(I)c1,nt,nt,nt,nt,i,nt
CCC1CCCCN1C(=O)c1ccc(OC2CCN(Cc3ccccn3)CC2)cc1 (centres undefined),nt,i,i,nt,i,nt
Cc1cc(C(=O)Nc2sc3c(c2C#N)CCCC3)no1,i,i,i,i,52,i
CCc1nnc(NC(=O)c2cc3c(s2)CCCCC3)s1,i,i,i,i,i,nt
Nc1ccc(-c2nc3ccccc3s2)cn1,nt,i,i,nt,i,nt
CO[C@H]1CN(C)C(=O)c2ccc(NC(=O)C3CCC3)cc2OC[C@H](C)N(Cc2ccccn2)C[C@@H]1C,nt,nt,nt,nt,i,nt
COc1cccc(/C=N/NC(=S)Nc2cccnc2)c1,i,i,i,i,i,i
COC(=O)Cn1nnnc1-c1nc2cc(C)c(C)cc2[nH]c1=O,nt,nt,nt,nt,i,nt
COc1ccc(N2C(=O)C(C)(C)C2c2c(O)ccc3ccccc23)cc1 (centres undefined),nt,-73,17,nt,i,nt
COc1ccc(CC(=O)Nc2ccc(-c3nnc(-c4ccccc4)o3)cc2)cc1OC,i,i,i,i,i,i
NC1(CO)COC(c2ccccc2)OC1 (centres undefined),nt,nt,nt,nt,i,nt
Cc1ccc(C2CC(c3cccs3)=NN2C(=O)CCl)cc1 (centres undefined),nt,i,i,nt,77,nt
CCC(=O)NC(c1ccc(OC)cc1)c1cc(Cl)c2cccnc2c1O (centres undefined),i,-64.5,i,i,i,nt

# Screening results from PubChem BioAssay.
